The list is not random: actives were taken first. Their share in the collection is about 7.5%.
ELG1 genotox – qHTS screen for small molecules that induce genotoxicity in human embryonic kidney (HEK293T) cells expressing luciferase-tagged ELG1; HEK293T ELG1-luciferase reporter, luminescence, 16 h; Potency, µM (highest dose often 46 µM), for inactives: at the top dose activity change, positive = activation, most hits filed as activators; 330,000 compounds, 1.3% hits; further: % of control where 0% means no effect; nearly all actives have a fitted effect of over 60% in size
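Luminescence read-out: rising ELG1-luciferase signal, reflecting elevated ELG1 protein under genetic stress, flags genotoxic compounds. Cells were treated for 16 hr at 37 °C before ONE-Glo detection.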
NPC1 prom act – qHTS Assay for NPC1 Promoter Activators; Huh7 NPC1 promoter luciferase reporter, 24 h; Potency, µM (top dose mostly 9.22 µM), without a hit: at the top dose activation, actives largely listed as activators; 320,000 compounds, 2.4% hits; further: % of control where 0% means no effect; nearly all actives have a fitted effect of over 60% in size
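Huh7 reporter cells (NPC1 promoter driving luciferase) are dosed with compound for 24 h at 37 °C, 5% CO2; luciferase detection reagent is then added and luminescence measured after 10 min at ambient temperature.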
FLuc counter – qHTS profiling assay for firefly luciferase inhibitor/activator using purifed enzyme and Km concentrations of substrates (counterscreen for miR-21 project). Luciferin 4-monooxygenase (Photinus pyralis), P08659. purified FLuc, Km substrates, luminescence inhibition. Potency, µM (doses to about 57.5 µM), for the others: at the highest dose activity change, negative = inhibition, hits mostly inhibitors. 360,000 compounds, 6.9% hits. AID 588342, 2011;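 further: plate controls were vehicle for no effect and reference inhibitor for full effect; nearly all actives have a fitted effect of over 55% in size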
Target sequence (P08659 whole entry, looked up): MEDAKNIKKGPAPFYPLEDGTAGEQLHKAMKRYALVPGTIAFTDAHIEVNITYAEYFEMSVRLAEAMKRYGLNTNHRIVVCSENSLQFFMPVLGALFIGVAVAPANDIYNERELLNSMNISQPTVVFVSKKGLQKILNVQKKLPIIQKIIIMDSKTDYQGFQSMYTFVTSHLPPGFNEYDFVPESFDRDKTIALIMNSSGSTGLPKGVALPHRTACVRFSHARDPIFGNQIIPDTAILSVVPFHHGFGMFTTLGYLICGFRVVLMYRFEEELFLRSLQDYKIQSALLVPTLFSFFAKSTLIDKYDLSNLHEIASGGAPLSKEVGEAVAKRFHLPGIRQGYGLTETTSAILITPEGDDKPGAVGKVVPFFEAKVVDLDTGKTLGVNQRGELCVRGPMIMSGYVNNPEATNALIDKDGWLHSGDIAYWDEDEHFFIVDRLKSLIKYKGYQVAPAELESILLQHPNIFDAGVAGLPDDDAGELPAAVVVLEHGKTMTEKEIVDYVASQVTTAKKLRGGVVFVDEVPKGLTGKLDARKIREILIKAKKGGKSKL
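Purified P. pyralis luciferase (10nM final) with 10uM D-luciferin and 10uM ATP (Km levels) in 50mM Tris acetate pH 7.5, 10mM Mg acetate, 0.01% Tween-20, 0.05% BSA; qHTS 6-point titration, ~60 µM downward; luminescence read.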
Luc counter – Counterscreen for Luciferase (Kinase-Glo TM) Inhibition. Kinase-Glo luciferase, ATP luminescence, 8 min. Potency, µM (series often up to 38.3 µM), for the others: top-dose activity change, negative = inhibition, hits mostly inhibitors. 200,000 compounds, 0.28% hits; further: on the % scale 0 is the no-effect control and ±100 the full control effect; nearly all actives have a fitted effect of over 60% in size
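Compound is pinned into ATP-containing buffer (10 uM ATP, imidazole pH 7.2, 7 mM MgCl2). Kinase-Glo luciferase reagent is then added. Light output is recorded following an 8-min room-temperature incubation.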
SMN2 splice up – qHTS Assay for Enhancers of SMN2 Splice Variant Expression; HEK293 SMN2-luciferase splicing reporter, luminescence, 30-36 h; Potency, µM (series often up to 46.1 µM), inactives show at the top dose activity change, positive = activation, usual class: activators; 210,000 compounds, 2.8% hits; AID 1458, 2008; further: % of control where 0% means no effect; nearly all actives have a fitted effect of over 55% in size
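HEK293 cells carry an SMN2 […]–luciferase reporter in which exon 7 inclusion puts luciferase in frame. Cells were plated 10-12 h before compound addition, then incubated 30-36 h at 37C. ONE-Glo luminescence was read; sodium butyrate at 4.5 mM final served as control.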
Rab9 promoter act – qHTS Assay for Rab9 Promoter Activators. Huh7 Rab9 promoter-luciferase reporter, luminescence, 24 h. Potency, µM (series often up to 9.22 µM), inactives show at the highest dose activation, negative = inhibition, usual class: activators. 320,000 compounds, 2.8% hits. AID 485297, 2010; further: % of control where 0% means no effect; nearly all actives have a fitted effect of over 60% in size
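Huh7 reporter line, Rab9 promoter upstream of luciferase. Compound exposure 24 h at 37 °C in reduced-serum medium with 10% FBS. Read-out: luminescence.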
* = called active by the depositor; ? = inconclusive; . = no result shown; [ ] = dose if it differs, or a comment. The call rests on the fitted dose curve; in most records, active means well fitted curve in the direction sought with a large enough effect; inconclusive means small, poorly fitted or top-dose-only effect, or another doubt; inactive means no such curve, though single readings can be large; an effect the other way counts as inactive or inconclusive. Potency means the concentration at half of the fitted maximal effect.

SMILES | ELG1 genotox | NPC1 prom act | FLuc counter | Luc counter | SMN2 splice up | Rab9 promoter act
COc1ccc(C(=O)COC(=O)c2cccc(-n3cnnn3)c2)c(OC)c1 | ? | 3.98µM* | 10.7µM* | . | . | 3.55µM*
Cc1nc2ccc(NS(=O)(=O)c3ccc(F)c(F)c3)cc2s1 | -0.9% | -2.4% | -0.3% | . | . | -10.6%
Cc1cc(NC(=O)c2cccc(C(=O)Nc3cc(C)on3)n2)no1 | -3.5% | 0.3% | -1.5% | 0.5% | 13.8% | -16.4%
COc1cc(NC(=O)c2cc3nc(-c4ccc(C)cc4)cc(C(F)(F)F)n3n2)cc(OC)c1OC | . | . | -0.2% | . | 6.7% | .
COCCCn1c(=S)[nH]c2sc3c(c2c1=O)CCCS3 | -6.6% | 19.5% | 10.7µM* | -5.7% | -28.0% | 11.3%
O=C(N/N=C1\CCc2ccccc21)c1ccccc1Cl | 18.4µM* | 2.24µM* | 10.7µM* | -3.5% | 10µM* | 2.82µM*
Cc1ccc(OCc2cc(C(=O)N(C)CC3CCOCC3)no2)cc1C | ? | 2.82µM* | 12µM* | . | . | 3.16µM*
Cc1ccc2nc(-c3ccc(NC(=S)NC(=O)C(C)C)cc3)sc2c1 | 9.2µM* | 0.398µM* | 3.79µM* | 13.2% | . | 1.78µM*
CC(Oc1ccc(C(=O)NCCc2ccccc2)cc1)C(=O)O (stereo not given) | 1.8% | 7.9% | -19.2% | -5.5% | -6.8% | 1.0%
CCn1c(SCC(=O)c2ccc(Cl)cc2)nnc1-c1cccs1 | 5.2% | 0.5% | 23.9µM* | -2.1% | -6.7% | 15.8%
O=C(NCCc1ccccc1)c1ccc(Cl)nc1 | ? | 3.98µM* | 12µM* | -1.3% | 11.2µM* | 2µM*
COc1ccc(-c2csc(NC(=O)CN3C(=O)C4CCCCC4C3=O)n2)c(OC)c1 (stereo not given) | 0.5% | 5.2% | ? | . | . | -4.8%
CC(C)(CC(=O)O)CC(=O)N1CCN(c2nc3ccc(Cl)cc3s2)CC1 | 5.2% | -1.6% | -16.9% | . | . | -1.4%
CNc1c(NC(=O)c2ccc3c(c2)OCO3)c(=O)oc2ccccc12 | -0.7%[9.26 µM] | 4.8% | 1.7% | . | . | 0.1%
N=c1oc2ccc3ccccc3c2cc1-c1nc(-c2ccccc2)cs1 | 0.2% | 20.1% | -15.0% | -0.1% | -17.6% | 8.2%
O=c1[nH]nc(-c2ccccc2)c2ccccc12 | -9.8% | 1.0% | -2.0% | . | . | 0.9%
COc1cc(SC)ccc1C(=O)Nc1ccc(OCC(=O)N2CCOCC2)cc1 | ? | 2.82µM* | 0.477µM* | . | . | 1.78µM*
CN(C)CCCNc1ncnc2c1cnn2-c1ccccc1 | ? | 17.4% | ? | -2.2% | 5.1% | 29.9%
N#Cc1nc(-c2cccs2)oc1NCCc1ccccc1 | ? | 17.7% | 19µM* | -1.9% | -6.5% | 7.3%
CCc1ccc(NC(=O)C(=O)NCC2CCCN2S(=O)(=O)c2cccs2)cc1 (stereo not given) | -4.5% | -7.4% | -0.4% | . | . | -4.0%
CCN(Cc1ccccc1)C(=O)Nc1ccc2c(c1)N(C)C(=O)c1ccccc1S2 | . | . | -10.6% | . | . | .
CC(=NC1CC1)C1=C(O)c2ccccc2C1=O | ? | 24.3% | 16.9µM* | -9.3% | 16.7% | ?
COc1ccc(-c2cc(C(=O)N3CCCC(C(F)(F)F)C3)c3ccccc3n2)cc1OC (stereo not given) | -16.5% | -0.9% | ? | . | . | 0.7%
Cc1ccc2oc(C(=O)N3CCCCCC3)c(C)c2c1 | 18.3µM* | 2.24µM* | 15.1µM* | . | . | .
Cc1ccc2c(c1)-c1onc(C(=O)N3CCN(c4ccc(Cl)cc4)CC3)c1CO2 | . | . | -16.6% | . | . | .
CCOC(=O)C1CCCN(C(=O)c2cnn3c(C(F)(F)F)cc(-c4ccccc4)nc23)C1 (stereo not given) | -4.1% | -2.0% | -0.8% | 0.4% | 5.8% | -2.9%
Cc1cc2nc(-c3ccccc3)cc(=O)n2[nH]1 | 10.7% | ? | 6.75µM* | . | . | ?
